PPC-1+TRAIL kill = compounds killing PPC-1 cancer cells with TRAIL present, primary screen, TRAIL potentiator project, ATPLite luminescence, uHTS; PPC-1 cells + TRAIL, ATPLite viability luminescence; cell killing (% activity), % at 4 µM or 5 µM; hit rate 0.41% among 220,000; AID 1443, 2008;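 active = cell killing above 50% in the first pass at 4 µM, then a duplicate retest at 5 µM averaging 50% or more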;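 also: plate controls were cells with TRAIL plus DMSO for no effect and medium-only wells lacking cells for full effect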
C8 TRAIL sens = viability loss with TRAIL in NB7+C8 cells, primary screen, TRAIL sensitizer project, cell-based, ATPlite luminescence; hit rate 1% among 360,000; AID 624354, 2012; inhibition (viability loss, TRAIL sensitization), % at 10 µM;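 active = compounds causing at least 50% loss of cell viability in the single-dose screen, relative to plate controls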
SENP8 block-1 = SENP8 protease inhibitors, primary screen, biochemical, luminescence. Sentrin-specific protease 8 (Homo sapiens), Q96LD8. inhibition, % at 10 µM. purified SENP8, Z-RLRGG-aminoluciferin cleavage. hit rate 1.2% among 330,000; in the data active = inhibition above about 50%
Target sequence (Q96LD8 whole entry, looked up): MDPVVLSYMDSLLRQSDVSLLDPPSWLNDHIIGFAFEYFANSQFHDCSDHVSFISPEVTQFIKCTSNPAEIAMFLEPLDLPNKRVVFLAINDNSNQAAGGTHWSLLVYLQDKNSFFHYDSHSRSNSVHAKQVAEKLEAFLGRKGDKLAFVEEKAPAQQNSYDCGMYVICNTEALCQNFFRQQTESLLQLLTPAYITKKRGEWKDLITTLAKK
SENP7 inh = SENP7 protease inhibitors, primary screen, biochemical, luminescence, uHTS; recombinant SENP7, Z-RLRGG-aminoluciferin luminescence, 40 min; inhibition, % at 5 µM; hit rate 1.5% among 330,000; AID 434973, 2010;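 active = inhibition above about 50% at the single test dose, limit read from the data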;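 also: plate controls were DMSO with enzyme for no effect and no enzyme buffer wells for full effect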
SENP8 block-2 = human SENP8 protease inhibitors, primary screen, biochemical, fluorescence, Nedd8 protein substrate, uHTS; Sentrin-specific protease 8 (Homo sapiens), Q96LD8; recombinant SENP8; inhibition, % at 20 µM; hit rate 0.64% among 360,000; AID 602440, 2012; in the data active = inhibition mostly above about 40%, no sharp cut-off; inactive = mostly below about 27%
SENP6 inh = SENP6 protease inhibitors, primary screen, biochemical, luminescence, uHTS. Sentrin-specific protease 6 (Homo sapiens), Q9GZR1. Recombinant SENP6 catalytic domain, aminoluciferin luminescence. inhibition, % at 10 µM. hit rate 1.8% among 330,000;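 active = inhibition above about 50% at the single tested dose, limit read from the data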;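 also: plate controls were DMSO wells with enzyme for no effect and DMSO wells lacking enzyme for full effect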
Target sequence (Q9GZR1 628-1112 limits assumed): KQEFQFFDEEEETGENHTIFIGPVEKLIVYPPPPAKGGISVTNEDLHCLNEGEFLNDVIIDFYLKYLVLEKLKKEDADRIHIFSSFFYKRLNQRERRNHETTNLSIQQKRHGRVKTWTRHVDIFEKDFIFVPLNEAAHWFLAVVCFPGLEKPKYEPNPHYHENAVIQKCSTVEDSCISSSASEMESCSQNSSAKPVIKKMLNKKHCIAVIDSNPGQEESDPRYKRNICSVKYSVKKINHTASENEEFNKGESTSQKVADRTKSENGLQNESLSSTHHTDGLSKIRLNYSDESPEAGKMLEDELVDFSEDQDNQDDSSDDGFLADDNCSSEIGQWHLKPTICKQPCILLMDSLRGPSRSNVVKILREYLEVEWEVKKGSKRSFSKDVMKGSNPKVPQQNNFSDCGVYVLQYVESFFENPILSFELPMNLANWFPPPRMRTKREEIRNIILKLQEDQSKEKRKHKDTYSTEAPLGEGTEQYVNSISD
SENP8 confirm = SENP8 protease inhibitors, retest, confirmation, biochemical, luminescence, single concentration; Recombinant SENP8, Z-RLRGG-aminoluciferin luminescence, 60 min; shares compounds with SENP7 inh; inhibition, % at 12.5 µM; hit rate 40% among 6,200; AID 488912, 2010;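 active = mean inhibition across replicates above about 50%, limit read from the data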
SENP6 conf = SENP6 protease inhibitors, confirmation, biochemical, luminescence, single concentration | shares compounds with SENP7 inh | recombinant SENP6, Z-RLRGG-aminoluciferin luminescence | inhibition, % at 12.5 µM | hit rate 58% among 6,200
SENP7 conf = SENP7 protease inhibitors, retest, confirmation, biochemical, luminescence, single concentration; recombinant SENP7, Z-RLRGG-aminoluciferin luminescence, 40 min; shares compounds with SENP7 inh; inhibition, % at 12.5 µM; hit rate 69% among 6,200; AID 488917, 2010
Casp3 SENP sel = caspase-3 protease inhibitors, confirmation, selectivity assay for SENP inhibitor project, biochemical, single concentration; shares compounds with SENP7 inh; purified caspase-3, Z-DEVD-aminoluciferin luminescence, 60 min; inhibition, % at 12.5 µM; hit rate 60% among 6,200; AID 488918, 2010;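 active = mean inhibition above about 50%, limit read from the data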;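 also: plate controls were enzyme with DMSO for no effect and wells without caspase-3 for full effect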
SENP luc ctr = luminescence interference (SENP counter-screen) | shares compounds with SENP7 inh | Pre-incubated SENP8/Z-RLRGG-aminoluciferin, luciferase luminescence interference | inhibition, % at 12.5 µM | hit rate 39% among 6,200 | AID 488919;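 active = mean inhibition above about 50% when retested at one dose, limit read from the data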;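 also: plate controls were DMSO wells with completed reaction for no effect and substrate without enzyme for full effect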
Active calls of the source: *; x = not tested or not shown. The list is not random: actives were taken first. Their share in the collection is about 3%.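 The calls were made as follows, unless noted: active = mean inhibition above about 50% in the one-dose retest (limit read from the data); inactive = the rest.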

SMILES	PPC-1+TRAIL kill	C8 TRAIL sens	SENP8 block-1	SENP7 inh	SENP8 block-2	SENP6 inh	SENP8 confirm	SENP6 conf	SENP7 conf	Casp3 SENP sel	SENP luc ctr
CN1C[C@@H]2[C@@H]3C(=O)N(C)C(=O)[C@@H]3[C@](Cc3ccccc3)(C1=O)N2C(=O)c1ccc(Cl)cc1	x	-20.9	x	x	-10.8	x	x	x	x	x	x
CCC(=O)N1CCC1(C)C(=O)Nc1ccc2nc(C)ccc2c1 (stereo unspecified)	x	14.2	x	x	-44.8	x	x	x	x	x	x
CCN(C(=O)COC(=O)CNC(=O)C1CCCCC1)c1ccccc1	x	-2.2	-3.2	0.6	3.8	-7.2	x	x	x	x	x
Cc1cccc(C(=O)O/N=C(\N)c2ccc(Br)cc2)c1	0.6	34.7	7.9	24.7	-5.2	37.8	x	x	x	x	x
Nn1c(Nc2ccccc2)nc2ccccc21	2.5	14.7	28.4	41.6	24.2	66.7*	50.9*	46.7	81.0*	72.7*	59.0*
CN(C)c1ccc(C=Nc2ccccc2)cc1	7.5	-9.7	-5.8	-3.2	-0.2	-10.8	x	x	x	x	x
c1ccc(-c2csc(Nc3ccccn3)n2)cc1	x	31.4	93.6*	97.6*	21.4	95.5*	-11.2	95.7*	101.5*	81.8*	79.0*
COc1ccc(NCC(=O)N/N=C/C2CCCCC2)cc1	4.5	0.2	2.2	7.3	21.9	-1.6	x	x	x	x	x
OCCNCC(O)Cn1c2ccccc2c2ccccc21 (stereo unspecified)	15.6	1.2	0.5	12.5	-4.0	8.0	x	x	x	x	x
Cc1ccc(O)c(NC(=O)c2ccc3c(c2)C(=O)N(Cc2cccnc2)C3=O)c1	x	-14.8	38.5	85.7*	8.2	47.1	-0.3	14.2	32.3	17.7	-1.3
O=C(Nc1cccc(Cl)c1)c1ccc(OC(=S)N2CCOCC2)cc1	-2.4	35.5	3.3	78.5*	10.5	33.0	20.7	10.3	77.6*	47.2	0.6
COc1cc2c(cc1OC)-c1cc3ccc4c(c3c[n+]1CC2)OCO4	2.0	-13.1	11.1	13.9	-383.9	50.1*	25.7	46.2	23.9	12.3	6.6
N#CCOC(=O)[C@H](Cc1c[nH]c2ccccc12)NS(=O)(=O)c1ccc(Cl)cc1	x	0.3	-3.5	5.8	-2.4	7.3	x	x	x	x	x
COc1ccc(-c2csc(N3C(=N)SCC3=O)n2)cc1	25.8	21.3	79.9*	8.8	20.9	73.8*	19.9	12.2	17.0	17.9	0.1
CC(=O)Oc1ccccc1-c1nc(/C=C/c2ccccc2)no1	x	-0.4	43.3	70.2*	19.6	61.2*	6.6	13.2	20.2	28.1	5.2
O=C(CNc1cccc(F)c1)N1CCc2ccccc2C1	x	1.6	-1.6	14.0	7.6	28.7	x	x	x	x	x
C/C(=N\NC(=O)c1ccc(Cn2cc(Br)cn2)o1)c1ccc(NC(=O)c2ccoc2C)cc1	x	32.1	6.5	1.3	-65.7	6.5	x	x	x	x	x
O=C(O)c1cccc(COc2ccc3c(c2)CCC3)c1	36.3	62.7*	97.2*	98.9*	25.1	97.0*	10.6	100.9*	103.6*	98.9*	99.6*
O=C(NCc1cccs1)c1cc(-c2ccc(O)cc2)on1	15.6	-0.7	-9.3	4.0	5.4	36.2	x	x	x	x	x
O=C(CN1C(=O)NC2(CCOc3ccccc32)C1=O)NCCc1ccc(F)cc1 (stereo unspecified)	x	1.9	-2.8	4.2	13.3	-15.2	x	x	x	x	x
Nc1c(C(=O)Nc2cccc(C(=O)O)c2)sc2nc3c(cc12)CCCC3	x	81.6*	46.7	25.0	-293.9	71.3*	73.8*	68.0*	88.4*	17.8	43.1
O=C(NCc1ccccc1)c1c(F)c(F)c(F)c(F)c1F	-11.2	5.9	51.9*	9.2	16.2	-0.6	-2.9	-0.5	-4.7	-1.3	-2.8
C#CCOc1ccc2c3c(c(=O)oc2c1)CCCC3	x	-1.0	-12.5	1.7	-469.2	-7.9	x	x	x	x	x
CCOC(=O)c1[nH]c2ccc(OC)cc2c1NC(=O)/C=C/c1ccc2c(c1)OCO2	17.2	3.1	2.9	3.4	12.7	1.2	x	x	x	x	x
Cc1nc2ccc(C(=O)OCC(=O)N(C)c3ccccc3)cc2nc1C	x	1.1	-8.0	-10.3	8.9	-5.8	x	x	x	x	x
SMILES	PPC-1+TRAIL kill	C8 TRAIL sens	SENP8 block-1	SENP7 inh	SENP8 block-2	SENP6 inh	SENP8 confirm	SENP6 conf	SENP7 conf	Casp3 SENP sel	SENP luc ctr
COc1cc(/C=N/Nc2ccc(C(=O)O)cc2)cc(OC)c1OC	10.1	7.5	74.3*	70.7*	-133.6	88.4*	87.5*	85.5*	97.8*	80.9*	36.4
CCCCOc1ccc(C(=O)NCC(=O)NC(C)CCc2ccccc2)cc1 (stereo unspecified)	x	-6.2	20.0	27.3	-0.3	46.7	x	x	x	x	x
O=C(O)c1ccc(/C=N\Nc2ccccn2)cc1	x	1.3	88.8*	94.9*	-2.7	91.7*	94.6*	96.0*	101.8*	98.2*	88.9*
Cc1nc(-c2cccc(Br)c2)ccc1C(=O)O	16.3	-8.5	33.0	57.8*	13.2	-7.0	55.2*	50.6*	80.7*	87.5*	64.7*
O=C(C1CCCCC1)N1CCCc2ccccc21	23.5	12.4	2.9	0.6	20.1	0.2	x	x	x	x	x
Cc1cccc(C(=O)Nc2sc(-c3ccccc3)cc2C(=O)O)c1	17.8	4.3	65.2*	0.3	-431.8	85.4*	78.2*	74.8*	72.0*	15.8	83.7*
O=C(c1cc([N+](=O)[O-])ccc1Cl)N1CCN(Cc2ccc3c(c2)OCO3)CC1	7.9	-3.4	1.4	5.3	19.1	-9.0	x	x	x	x	x
O=C1CCCC[C@@H](O)[C@H](O)C[C@H](c2ccccc2)O1	x	-13.6	x	x	21.1	x	x	x	x	x	x
CCCC(=O)Nc1ccc(NC(=O)c2cc3ccccc3o2)c(OC)c1	x	-1.8	2.3	54.5*	-22.1	29.5	7.9	5.7	26.8	18.6	7.2
Cc1nn2cc(-c3ccc(Cl)cc3)nc2s1	-8.1	19.1	54.3*	86.9*	11.4	81.5*	-4.3	2.9	25.5	23.7	3.7

Compound activity: PubChem BioAssay, Sanford-Burnham Center for Chemical Genomics
